Mac1 fbg enh: enhancers of CD11b/CD18 adhesion to fibrinogen, primary screen, K562 cells, luminescence; activation, % at 10 µM; ATPlite luminescence; AID 1499, 2009; hit rate 0.07% among 93,000;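 active means 10 µM primary screen giving 50% or more activity, confirmed by 40% or more on retest at that dose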
CYP2C19 inhib: blockers of cytochrome P450 2C19 activity – biochemical, luminescence, ADME assay, primary screen; CYP2C19 Supersomes, luciferin-H EGE luminescence, 30 min; AID 778, 2007; inhibition, % at 5 µM; hit rate 21% among 96,000; P33261;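 active means CYP2C19 inhibition above a set limit at 5 µM in the primary screen, cut at about 50% in these data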
Target sequence (P33261 whole entry, looked up): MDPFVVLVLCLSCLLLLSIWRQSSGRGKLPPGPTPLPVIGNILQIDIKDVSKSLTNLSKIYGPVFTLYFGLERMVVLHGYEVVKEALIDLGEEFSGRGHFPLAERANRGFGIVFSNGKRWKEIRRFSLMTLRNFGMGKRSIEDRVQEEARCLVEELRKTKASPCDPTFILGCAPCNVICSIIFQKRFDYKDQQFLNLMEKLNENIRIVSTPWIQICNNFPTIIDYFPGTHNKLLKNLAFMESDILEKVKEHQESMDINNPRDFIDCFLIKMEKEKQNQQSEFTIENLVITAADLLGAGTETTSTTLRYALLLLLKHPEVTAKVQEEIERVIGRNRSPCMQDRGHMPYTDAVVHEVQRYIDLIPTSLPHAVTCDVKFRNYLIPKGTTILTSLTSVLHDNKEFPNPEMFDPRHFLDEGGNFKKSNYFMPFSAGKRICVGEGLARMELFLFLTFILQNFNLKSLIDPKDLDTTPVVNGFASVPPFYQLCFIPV
CYP2C9 inh: blockers of cytochrome P450 2C9 activity – biochemical, luminescence, ADME assay, primary screen; CYP2C9 Supersomes, luciferin-H conversion; hit rate 20% among 96,000; AID 777, 2007; inhibition, % at 5 µM; P11712;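 active means blocking of liver enzyme CYP2C9 beyond about 50% at 5 µM, limit read from the data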
CD11b adhes inh: inhibitors of CD11b/CD18 adhesion to fibrinogen, primary screen, K562 cells, luminescence. Integrin beta-2 (Homo sapiens) + Integrin alpha-M (Homo sapiens), P05107+P11215. ATPlite luminescence; Mn2+ added to activate the integrin. inhibition, % at 10 µM. hit rate 0.54% among 93,000;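 active means primary inhibition of 50% or more at 10 µM, then 40% or more on retest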
CYP2C19 activ: human CYP2C19 activators, primary screen, biochemical, luminescence. 96,000 tested, under 10 active. recombinant CYP2C19, luciferin-H EGE luminescence; active compounds read high; 0 = fully inhibited enzyme, 1 = untreated enzyme. activation factor at 5 µM. Cytochrome P450 2C19 (Homo sapiens), P33261. AID 1025, 2008;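 active means activation factor of at least 2 at 5 µM in the primary screen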
CYP2C9 act: human CYP2C9 activators, primary screen, biochemical, luminescence; recombinant CYP2C9, luciferin-H conversion; active compounds read high; factor 1 = untreated enzyme, 0 = blocked; hit rate 1.4% among 96,000; activation factor at 5 µM; Cytochrome P450 2C9 (Homo sapiens), P11712; AID 1024, 2008;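 active means activation factor of 2 or more for CYP2C9 at a 5 µM dose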
Each line names hits and unclear results; the compound was inactive in the other large screens. A selection: hits, their analogues and other compounds. The true share with any hit is near 28%.

Cc1ccc(S(=O)(=O)N2Cc3ccccc3CC2C(=O)Nn2cnnc2)cc1 (stereo not given)	CYP2C19 inhib 54.9
CCCC(c1nnnn1CC1CCCO1)N1CCN(c2cc(Cl)ccc2C)CC1 (stereo not given)	CYP2C19 inhib 96, CYP2C9 inh 89
COc1nc(Nc2ccc3c(c2)OCO3)nc(OC)n1	CYP2C9 inh 68
O=C(CSc1nc2ncc(Br)cc2[nH]1)c1ccc([N+](=O)[O-])cc1	none (no result: CYP2C19 inhib, CYP2C9 inh, CYP2C19 activ, CYP2C9 act)
c1ccc(-c2ccc(-c3nc(-c4ccccn4)no3)cc2)cc1	none
CC(C)(C)c1ccc(-c2nc3c(C#N)c(-c4ccc5c(c4)OCO5)ccn3n2)cc1	none
Cc1ccc(C)c(NS(=O)(=O)c2ccc(OCC(=O)NCc3ccco3)cc2)c1	none
COc1ccc(C(=O)CC(Nc2ccc([N+](=O)[O-])cc2)c2ccc(Cl)cc2)cc1 (stereo not given)	CYP2C19 inhib 66.6, CYP2C9 inh 78.1
CC(C)(C)c1cc(NC(=O)COC(=O)c2ccc3c(=O)n4c(nc3c2)CCC4)n(-c2ccccc2)n1	CYP2C19 inhib 77.0, CYP2C9 inh 82.0
COC(=O)CNC(=O)CN1C(=O)N(c2cccc(Cl)c2)C(N(O)C(=O)Nc2cccc(Cl)c2)C1(C)C (stereo not given)	none
Cc1cc(SCC(=O)Nc2ccccc2)nc(C)n1	none
COc1ccccc1CCC(=O)Nc1nc2ccccc2[nH]1	CYP2C19 inhib 62
COc1ccc(C(NC(N)=O)c2ccccc2)cc1 (stereo not given)	none
O=C(NC1CCN(C(=S)NCc2ccco2)CC1)C12CC3CC(CC(C3)C1)C2	CYP2C19 inhib 67
Cc1ccc([N+](=O)[O-])cc1NC(=O)CN1CCC(C)CC1	none
COc1ccc(C(=O)Nc2ccc(Oc3nc(C)nc4sc(-c5ccccc5)cc34)cc2)cc1OC	none (no result: CYP2C19 inhib, CYP2C9 inh, CYP2C19 activ, CYP2C9 act)
Cc1nc2ccc(NC(=O)c3cccc(S(=O)(=O)N4CC(C)OC(C)C4)c3)cc2s1 (stereo not given)	CYP2C19 inhib 71, CYP2C9 inh 66
COC(=O)c1cc2oc3ccccc3c2n1Cc1ccccn1	CYP2C19 inhib 73, CYP2C9 inh 51
COc1cccc(C(=O)Oc2cc(N)n(S(=O)(=O)c3ccc(C)cc3)n2)c1OC	CYP2C9 inh 76 (no result: Mac1 fbg enh, CD11b adhes inh)
CCOC(=O)c1cnc(SCc2cccc(C)c2)nc1N	none
CCN(CC)c1ccc(NC(=O)CN2CCN(S(=O)(=O)c3cc(Cl)ccc3OC)CC2)cc1	CYP2C19 inhib 72
Cc1cccc(C)c1NC(=S)Nc1ccccc1C(=O)NCc1ccco1	none (no result: CYP2C19 inhib, CYP2C9 inh, CYP2C19 activ, CYP2C9 act)
CCCC(=O)NCc1nc2ccccc2n1C	none
CCCCNC(=O)NS(=O)(=O)c1ccc(NS(=O)(=O)c2ccccc2)cc1	CYP2C9 inh 55
CC(C)CC(=O)NC(Nc1ccccc1F)C(Cl)(Cl)Cl (stereo not given)	CYP2C19 inhib 51.6, CYP2C9 inh 57.8
COc1ccccc1C(=O)Nc1ccc(S(=O)(=O)Nc2cc(C)on2)cc1	none
Cc1nc2ccc(S(=O)(=O)NCC(=O)N3CCc4ccccc4C3)cc2s1	CYP2C19 inhib 66
CCOc1ccccc1CNS(=O)(=O)c1ccc2[nH]c(=O)sc2c1	CYP2C19 inhib 96
O=C1CSC(c2cn(-c3ccccc3)nc2-c2cc3ccccc3oc2=O)N1Cc1ccco1 (stereo not given)	CYP2C19 inhib 55.0, CYP2C9 inh 76.4 (no result: Mac1 fbg enh, CD11b adhes inh)
CCC(CO)NC1=C([N+](=O)[O-])C(=O)CC(C)(C)C1 (stereo not given)	none (no result: CYP2C19 inhib, CYP2C9 inh, CYP2C19 activ, CYP2C9 act)
Cc1cccc(NS(=O)(=O)c2ccc3c(c2)OCCO3)c1	CYP2C19 inhib 100
CSc1nc(C)cc(SCCO)n1	none
Cc1ccc(/C(O)=C2\C(=O)C(=O)N(CC(C)O)C2c2ccc(N(C)C)cc2)cc1 (stereo not given)	none
COC(=O)C(C(=O)NCC1CCCO1)C1CCCC1 (stereo not given)	none
CCn1c(Cc2ccccc2)nnc1SCC(=O)Nc1nccs1	none
Cc1cc(=O)[nH]c(SCC(=O)c2ccc(C(C)C)cc2)n1	none
Cc1cccc(C)c1NC(=O)CSc1nc2ccccc2c(=O)[nH]1	none
COc1ccccc1C(=O)Nc1cc2ccccc2oc1=O	none
CC1CN(c2oc(-c3ccco3)nc2S(=O)(=O)c2ccccc2)CC(C)O1 (stereo not given)	none
O=C(COC(=O)c1ccc(Cl)cc1O)Nc1cccnc1Cl	none (no result: CYP2C19 inhib, CYP2C9 inh, CYP2C19 activ, CYP2C9 act)
CCCCC(CC)CN1C(=O)/C(=C/c2ccncc2)SC1=S (stereo not given)	CYP2C19 inhib 62, CYP2C9 inh 70
COc1ccc(O)c(/C=N/c2sc(C)c(C)c2C#N)c1	none
COc1cccc(-c2nnc3sc(C4CCCCC4)nn23)c1	CYP2C19 inhib 84, CYP2C9 inh 78
O=C(CCCC(=O)N(c1ccc2c(c1)OCCO2)C(C(=O)NC1CCCCC1)c1ccc(Cl)cc1)Nc1ccccn1 (stereo not given)	CYP2C19 inhib 55, CYP2C9 inh 52
COC(=O)C1=C(C)N(CC2CCCO2)C(=O)/C1=C\c1ccc(O)cc1 (stereo not given)	CYP2C19 inhib 50, CYP2C9 inh 63
O=C(Cc1c(F)cccc1Cl)Nc1ccon1	CYP2C9 inh 78
CN(Cc1nc(-c2cccnc2)no1)S(=O)(=O)c1ccc2ccccc2c1	CYP2C19 inhib 86
Cc1cccc(NC(=O)C(c2cccc([N+](=O)[O-])c2)N2CCCCC2)c1 (stereo not given)	CYP2C19 inhib 51.8
Cc1ccccc1OCCCCCn1ccnc1	CYP2C19 inhib 100, CYP2C9 inh 100
COc1ccc(Nc2nc3ccccc3nc2-n2nc(C)cc2C)cc1	none
CCOC(=O)C1=C(c2ccccc2)Nc2nc(C)nn2C1c1cccc(OC)c1OC (stereo not given)	none
O=C1CC(SC(=NCc2ccc3c(c2)OCO3)Nc2ccccc2)C(=O)N1 (stereo not given)	CYP2C19 inhib 96
CC(=O)Oc1ccc(-c2cccc(C(=O)OCC(=O)N(C)c3ccccc3)c2)cc1	none (no result: CYP2C19 inhib, CYP2C9 inh, CYP2C19 activ, CYP2C9 act)
Fc1ccc(CSc2ncnc3sc4c(c23)CCCC4)cc1	none
COc1ccc(OCCN2CCN(C3CC(=O)N(CCC(C)C)C3=O)CC2)cc1 (stereo not given)	none
Cn1c(=O)n(Cc2ccccc2)c(=O)c2c1nc(NCC1CCCO1)n2Cc1ccccc1 (stereo not given)	CYP2C9 inh 66
COc1ccc(NC(=O)c2c(NC(=O)CNCc3ccco3)sc3c2CCC3)cc1	CYP2C19 inhib 63, CYP2C9 inh 93
CN1C(=O)CC(C(=O)Nc2ccc(F)cc2)SC1=Nc1ccc2c(c1)OCO2 (stereo not given)	CYP2C19 inhib 58, CYP2C9 inh 99
Cc1oc2nc(SCCCC(=O)NCCO)nc(N)c2c1C	none
O=C(O)c1ccc(CSc2nnc(-c3ccco3)o2)cc1	none
CC(C)(C)OC(=O)N1Cc2ccccc2C[C@H]1C(=O)O	none
Cc1nnc(SC(C)C(=O)N2CCc3ccccc32)s1 (stereo not given)	CYP2C19 inhib 78
O=S(=O)(c1ccc(F)cc1)N1CCN(c2ccccc2)CC1	none
Cc1cccc2nc(CSc3nnnn3-c3ccccc3)cn12	CYP2C19 inhib 84
COc1ccc(CNC(=O)c2ccc(CN3CCOCC3)cc2)cc1	none

Source: PubChem BioAssay (Sanford-Burnham Center for Chemical Genomics)
